RGS7-Gao – human RGS7-Galphao interaction regulation. Multiplexed bead flow cytometry, RGS7-Galphao binding; actives lie on both sides. binding response (% of control), % at 10 µM. hit rate 0.35% among 220,000. AID 1439; in the data active = binding response below about 49% or above about 150%; inconclusive = no clear call, values can overlap the other calls; inactive = in between;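 also: fluorescent Galphao held in activated GDP-AlF4 state binding bead-coupled RGS7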
Target sequence (P09471 whole entry, looked up): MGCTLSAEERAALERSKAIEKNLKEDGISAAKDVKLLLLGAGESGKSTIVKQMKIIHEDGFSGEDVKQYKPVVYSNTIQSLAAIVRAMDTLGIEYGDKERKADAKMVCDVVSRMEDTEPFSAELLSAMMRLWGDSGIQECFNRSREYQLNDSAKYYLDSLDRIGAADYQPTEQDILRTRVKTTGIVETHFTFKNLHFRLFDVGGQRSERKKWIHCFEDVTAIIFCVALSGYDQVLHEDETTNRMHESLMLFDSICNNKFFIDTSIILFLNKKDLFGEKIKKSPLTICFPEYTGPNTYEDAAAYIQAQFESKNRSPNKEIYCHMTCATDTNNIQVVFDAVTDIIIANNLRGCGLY
RGS16-Gao – regulators of human RGS16-Galphao interaction; AID 1441; binding response (% of control), % at 10 µM; O15492+P09471; bead-based flow cytometry RGS16-Galphao binding, fluorescence; actives lie on both sides; hit rate 0.38% among 220,000;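 also: Galphao activated by GDP with aluminum fluoride before binding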
Target sequence (O15492 whole entry, looked up): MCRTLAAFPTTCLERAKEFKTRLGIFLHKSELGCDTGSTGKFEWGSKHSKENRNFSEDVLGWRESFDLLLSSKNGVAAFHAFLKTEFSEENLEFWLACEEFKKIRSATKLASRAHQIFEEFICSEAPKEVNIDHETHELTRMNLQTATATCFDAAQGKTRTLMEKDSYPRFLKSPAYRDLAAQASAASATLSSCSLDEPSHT
Target sequence (P09471 whole entry, looked up): as the sequence (P09471 whole entry, looked up) above
RGS8-Gao – modulates binding of RGS8 to human Galphao. hit rate 0.34% among 220,000. AID 1423. multiplexed bead flow cytometry; actives lie on both sides. response (percent of control binding), % at 10 µM. P09471; in the data active = response below about 60% or above about 140%; inactive = in between;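 also: Galphao activated as the GDP aluminium fluoride complex binding bead-coupled RGS8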
Avidin fluor – compound fluoresces at 488/530 nm on avidin beads; fluorescence (KMESF) at 10 µM; compound fluorescence 488/530 nm, flow cytometry; stronger effect = higher value; AID 1775; hit rate 0.38% among 220,000; in the data active = fluorescence above about 47
GSH bead fluor – GSH bead compound fluorescence profile; GSH beads flow cytometry, compound fluorescence 488/530 nm; stronger effect = higher value; fluorescence (KMESF) at 10 µM; hit rate 0.25% among 190,000; AID 1776; in the data active = fluorescence above about 89;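 also: glutathione beads carrying GST-tagged Bcl family fusion proteins plus one bare bead set; values are compound well signal with DMSO vehicle wells as background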
RGS4-Gao reg – human RGS4-Galphao interaction regulation. AID 1415. binding response (% of control), % at 10 µM. P09471. hit rate 0.33% among 220,000. Multiplexed bead flow cytometry, RGS4-Galphao binding; actives lie on both sides; in the data active = binding response below about 49% or above about 150%; inactive = in between;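 also: fluorescent Galphao activated with aluminum fluoride binding bead-coupled RGS4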
RGS-Gao – regulators of human RGS4-Galphao interaction; shares compounds with RGS16-Gao; multiplexed bead flow cytometry, RGS–Galpha-o binding; RGS4–Galpha-o binding response, % at 10 µM; hit rate 99% among 1,600; AID 1504;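 also: fluorescently labeled Galpha-o bound to GDP with aluminium fluoride binding biotinylated RGS beads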
Biotin-avidin – interferes with biotinylated probe binding to avidin beads; shares compounds with RGS16-Gao; streptavidin beads, fluorescein-biotin binding, flow cytometry; inhibition, % at 10 µM; 1,700 tested, under 10 active; AID 1783;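 active = inhibition above 50%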;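 also: median green fluorescence of gated singlet beads compared with DMSO control wells; 0% = DMSO wells and 100% = complete loss of bead fluorescence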
RGS8-Gao single – RGS8-Galphao interaction regulation, single point confirmation; AID 1836; bead-based flow cytometry RGS8-Galphao binding, fluorescence; actives lie on both sides; shares compounds with RGS16-Gao; hit rate 3% among 1,700; binding response (% of control), % at 10 µM; in the data active = binding response below about 72% or above about 130%; inactive = in between;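 also: Galphao activated as GDP AlF4 complex before binding bead RGS8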
RGS7-Gao confirm – confirmation of regulators of human RGS7-Galphao interaction; hit rate 7.8% among 1,700; shares compounds with RGS16-Gao; bead-based flow cytometry RGS7-Galphao binding; actives lie on both sides; response (percent of control binding), % at 10 µM; in the data active = response below about 75% or above about 130%; inactive = in between;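 also: fluorescent Galphao activated with GDP and aluminum fluoride binding bead-coupled RGS7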
RGS16-Gao single – RGS16-Galphao interaction regulation, single point confirmation; bead-based flow cytometry, RGS16-Galphao binding; actives lie on both sides; shares compounds with RGS16-Gao; hit rate 4% among 1,700; response (% of control binding), % at 10 µM; AID 1838; in the data active = response below about 74% or above about 130%; inactive = in between;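 also: Galphao activated as the GDP aluminium fluoride complex binding bead-coupled RGS16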
RGS4-Gao confirm – RGS4-Galphao interaction regulation, single point confirmation. shares compounds with RGS16-Gao. RGS4-Galphao binding, multiplexed bead flow cytometry; actives lie on both sides. binding response (% of control), % at 10 µM. hit rate 4% among 1,700. AID 1840; in the data active = binding response below about 74% or above about 130%; inactive = in between
RGS19-Gao conf – confirmation of regulators of human RGS19-Galphao interaction; shares compounds with RGS16-Gao; bead-based flow cytometry RGS19-Galphao binding; actives lie on both sides; response (percent of control binding), % at 10 µM; hit rate 5% among 1,700; in the data active = response below about 50% or above about 160%; inactive = in between;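 also: 100% = no compound control and 0% = blank background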
Active calls of the source: *; [ ] = another dose, or the depositor's remark. An excerpt weighted towards active compounds, which were near 1.2% of everything screened. Unless noted, no rule for the calls is given here.

Results for CC1(C)N([O-])c2cc([N+](=O)[O-])ccc2[N+]1=O ?
RGS7-Gao: inconclusive; RGS16-Gao: -9.3*; RGS8-Gao: 29*; Avidin fluor: 0; RGS4-Gao reg: 84; RGS-Gao: 84*

What do the screens show for `O=C(CSc1ccccc1)Nc1cc(S(=O)(=O)N2CCOCC2)ccc1N1CCOCC1`?
RGS7-Gao: inconclusive; RGS16-Gao: 13*; RGS8-Gao: 15*; Avidin fluor: 1; GSH bead fluor: 14; RGS4-Gao reg: 22*; Biotin-avidin: -2; RGS8-Gao single: 104; RGS7-Gao confirm: 102; RGS16-Gao single: 103; RGS4-Gao confirm: 100; RGS19-Gao conf: 130

What do the screens show for `N=c1c2c3c(sc2ncn1Nc1ccccc1)CCC3`?
RGS7-Gao: inconclusive; RGS16-Gao: 101; RGS8-Gao: 101; Avidin fluor: 15; RGS4-Gao reg: 105

What do the screens show for `Cc1c(Cl)cccc1NC(=S)NC(=O)CCN1C(=O)c2ccccc2C1=O`?
RGS7-Gao: 47*; RGS16-Gao: 61; RGS8-Gao: 62; Avidin fluor: 0; GSH bead fluor: 5; RGS4-Gao reg: 49*; Biotin-avidin: 0; RGS8-Gao single: 108; RGS7-Gao confirm: 104; RGS16-Gao single: 111; RGS4-Gao confirm: 106; RGS19-Gao conf: 106

What do the screens show for `O=C(CCl)N(c1ccccc1)C1CCCCC1`?
RGS7-Gao: 104; RGS16-Gao: 102; RGS8-Gao: 99; Avidin fluor: 27; GSH bead fluor: 9; RGS4-Gao reg: 100

How did C/C(=N/NC(=O)CNc1ccc(C)cc1)c1ccc(Cl)cc1 do in these assays?
GSH bead fluor: 18; Biotin-avidin: 3; RGS8-Gao single: 102; RGS7-Gao confirm: 106; RGS16-Gao single: 100; RGS4-Gao confirm: 100; RGS19-Gao conf: 107

Results for CCCCCC(=O)Nc1cccc(C2=NOC3(C2)C[C@H](C(N)=O)N(C(=O)c2ccccc2C(=O)c2ccccc2)C3)c1 (some centres not stated) ?
RGS7-Gao: inconclusive; RGS16-Gao: 108; RGS8-Gao: 104; Avidin fluor: 14; RGS4-Gao reg: 104

What do the screens show for `O=C(c1cc(-c2ccccc2)n[nH]1)N1CCc2c([nH]c3ccccc23)C1c1ccccn1` (configuration not stated)?
RGS7-Gao: 90; RGS16-Gao: 94; RGS8-Gao: 96; Avidin fluor: 9; GSH bead fluor: 8; RGS4-Gao reg: 93

What do the screens show for `COc1ccc(/C=C/C(=O)C2(O)CCCCC2)cc1OC`?
RGS7-Gao: 99; RGS16-Gao: 102; RGS8-Gao: 101; Avidin fluor: 11; GSH bead fluor: 26; RGS4-Gao reg: 101

What do the screens show for `CCOP(=O)(OCC)C(Nc1ccc(F)cc1)c1ccccc1` (configuration not stated)?
RGS4-Gao reg: 149; Biotin-avidin: 1; RGS8-Gao single: 100; RGS7-Gao confirm: 94; RGS16-Gao single: 99; RGS4-Gao confirm: 99; RGS19-Gao conf: 94

What do the screens show for `Cc1ccc(/C=N/NC(=O)CC(=O)NCc2cccnc2)cc1`?
RGS7-Gao: 101; RGS16-Gao: 108; RGS8-Gao: 103; Avidin fluor: 15; GSH bead fluor: 10; RGS4-Gao reg: 100

How did CCOc1ccc(CC(=O)Nc2ccc(NC(=O)c3ccco3)cc2)cc1OCC do in these assays?
RGS7-Gao: 20*; RGS16-Gao: 16*; RGS8-Gao: 23*; Avidin fluor: 1; GSH bead fluor: 12; RGS4-Gao reg: 28*; Biotin-avidin: 0; RGS8-Gao single: 102; RGS7-Gao confirm: 104; RGS16-Gao single: 105; RGS4-Gao confirm: 105; RGS19-Gao conf: 100

How did O=C(NCCN=C1NS(=O)(=O)c2ccccc21)c1ccncc1 do in these assays?
RGS7-Gao: 163*[activator]; RGS16-Gao: 125; RGS8-Gao: 114; Avidin fluor: 72*; GSH bead fluor: 10; RGS4-Gao reg: 148; RGS-Gao: 148*; Biotin-avidin: -1; RGS8-Gao single: 101; RGS7-Gao confirm: 98; RGS16-Gao single: 101; RGS4-Gao confirm: 101; RGS19-Gao conf: 100

What do the screens show for `COc1cc2[nH]c(=S)n(C3CCCC3)c(=O)c2cc1OC`?
RGS7-Gao: 108; RGS16-Gao: 182*[activator]; RGS8-Gao: 117; Avidin fluor: 4; GSH bead fluor: 41; RGS4-Gao reg: 99; RGS-Gao: 99*; Biotin-avidin: 3; RGS8-Gao single: 104; RGS7-Gao confirm: 104; RGS16-Gao single: 102; RGS4-Gao confirm: 103; RGS19-Gao conf: 116

Results for O=C(O)CSCC(=O)Nc1ccc(Br)c(C(F)(F)F)c1 ?
RGS7-Gao: inconclusive; RGS16-Gao: -12*; RGS8-Gao: 32*; Avidin fluor: -2; RGS4-Gao reg: -38*; Biotin-avidin: -1; RGS8-Gao single: 93; RGS7-Gao confirm: 90; RGS16-Gao single: 88; RGS4-Gao confirm: 88; RGS19-Gao conf: 93

Results for O=C(NCCc1ccncc1)Nc1ccccc1Cl ?
RGS7-Gao: 194*[activator]; RGS16-Gao: 97; RGS8-Gao: 95; Avidin fluor: 126*; GSH bead fluor: 9; RGS4-Gao reg: 88; RGS-Gao: 88*; Biotin-avidin: 0; RGS8-Gao single: 97; RGS7-Gao confirm: 89; RGS16-Gao single: 97; RGS4-Gao confirm: 97; RGS19-Gao conf: 86
